One assay addresses Albumin (Bos taurus) (UniProt P02769). Put plainly: bovine serum albumin binders on microarray, profiling panel, artefact control for SMM control protein annotation, biochemical, small-molecule microarray, Alexa647 label, 635/667 nm fluorescence (AID 1118).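 Also: score merges 667 nm emission intensity and signal-to-noise per printed compound spot.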 The conditions noted are these: BSA-A647 binding, fluorescence 635 nm, higher = more signal.
Assay [1] in a line: small-molecule microarray binders of probe aXIP, primary screen, biochemical, NeuroSMM set, 635/667 nm fluorescence (AID 1119).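 Also: probe is the protein aXip251-270 applied at 1 µg/mL to compound-printed slides; binding of probe to printed compounds measured as 667 nm fluorescence plus signal to noise.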 The conditions noted are these: higher = more signal, called active from +8 up or from −8 down.
Assay [2] is described as follows: small-molecule binders of probe aNOTCH3, primary screen, biochemical, small-molecule microarray, 635/667 nm fluorescence (AID 1120).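 Also: probe is a biotin-tagged antibody raised against NOTCH3 rather than NOTCH3 protein; score merges spot fluorescence near 667 nm with spot signal to noise.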 Particulars: higher = more signal.
The nature of assay [3]: small-molecule binders of probe aNOTCH2, primary screen, biochemical, small-molecule microarray, 635/667 nm fluorescence (AID 1121).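 Also: score merges feature fluorescence read at 667 nm with its signal to noise.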 Particulars: higher = more signal.
For assay [4], the target named is Carbonic anhydrase 2 (Homo sapiens) (UniProt P00918). Put plainly: CAII small-molecule binders, profiling panel, biochemical, small-molecule microarray, Alexa647-labelled CAII (AID 1122). Particulars: CAII-A647 binding fluorescence, higher = more signal.
The nature of assay [5]: COS7 lysate on small-molecule microarray, probe aHis, 635 nm (AID 1123).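 Also: z-score combines 667nm fluorescence intensity with signal-to-noise per printed compound spot.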 The conditions noted are these: COS7 cell lysate, fluorescence, higher = more signal.
The nature of assay [6]: compound binding in COS7 lysate, probe aLAP1, primary screen, cell lysate, small-molecule microarray (AID 1124).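 Also: lysate comes from COS7 cells expressing LAP1 and is applied at 0.3 µg/mL; score merges spot fluorescence near 667 nm with signal-to-noise over triplicate slides.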 The conditions noted are these: probe aLAP1, fluorescence, higher = more signal.
A further assay deals with Sam68 (KHDRBS1). Nature of the assay: Sam68 small-molecule binders, primary screen, biochemical, small-molecule microarray, 635 nm fluorescence (AID 1125).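 Also: score merges 667 nm channel intensity with signal to noise over triplicate slides.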 Particulars: small-molecule microarray binding, higher = more signal.
Assay [7] deals with Chordin-like protein 2 (CHRDL2). Put plainly: CHRDL2 small-molecule binders, primary screen, biochemical, small-molecule microarray, 635 nm fluorescence (AID 1126).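 Also: printed compound slides probed with Chrdl2 protein at 4 µg/mL for 1 h at 4 C; score merges 667 nm emission intensity with signal to noise over three replicate slides.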 Particulars: small-molecule microarray binding, fluorescence 635 nm; higher = more signal.
In assay [8] the target is Concanavalin-A (Canavalia ensiformis) (UniProt P02866). Put plainly: ConA small-molecule binders, primary screen, artefact control for SMM control protein annotation, biochemical, small-molecule microarray, Alexa647 label, 635 nm (AID 1127).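 Also: z combines 667 nm emission intensity with signal-to-noise across three replicate slides.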 The conditions noted are these: ConA-A647 binding fluorescence, higher = more signal.
Assay [9] can be described thus: anti-His antibody binders, primary screen, artefact control for SMM control protein annotation, biochemical, small-molecule microarray, 635 nm fluorescence (AID 1128).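 Also: score merges feature fluorescence with signal-to-noise for each printed compound spot.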 The conditions noted are these: anti-His Alexa647 antibody binding, higher = more signal.
The test system of assay [10] is Human papillomavirus type 1a E7 protein (residues 1-88). Put plainly: HPV1a E7 small-molecule binders, primary screen, biochemical, small-molecule microarray, residues 1-88, 635 nm (AID 1129). The conditions noted are these: small-molecule microarray binding, fluorescence 635 nm; higher = more signal.
The target in assay [11] is Focal adhesion kinase 1 (Homo sapiens) (UniProt Q05397). Put plainly: small-molecule microarray binders of FAK, primary screen, biochemical, 635/667 nm fluorescence, BSA, DTT (AID 1130).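 Also: composite of spot emission at 667 nm and signal to noise over triplicate slides.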 Particulars: PTK2 binding, 635 nm fluorescence, higher = more signal.
Assay [12] relates to Fibrinogen (Alexa647-labelled). Put plainly: fibrinogen binders on compound microarrays, profiling panel, artefact control for SMM control-protein annotation, biochemical, small-molecule microarray, 635/667 nm fluorescence (AID 1131).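 Also: z-score merges 667 nm fluorescence with per-spot signal-to-noise over triplicate slides.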 The conditions noted are these: fibrinogen-A647 binding fluorescence, higher = more signal.
For assay [13], the target named is Follistatin (Homo sapiens) (UniProt P19883). Nature of the assay: follistatin binders on small-molecule microarrays, primary screen, biochemical, small-molecule microarray, 635/667 nm fluorescence (AID 1132). The conditions noted are these: FST binding, 635 nm fluorescence, higher = more signal.
Assay [14] has as its target Fibroblast growth factor 2 (Homo sapiens) (UniProt P09038). Nature of the assay: FGF2 binders on small-molecule microarrays, primary screen, biochemical, small-molecule microarray, 635/667 nm fluorescence (AID 1133). The conditions noted are these: small-molecule microarray binding, FGF2, fluorescence 635/667; higher = more signal.
Assay [15] can be described thus: mitochondrial membrane potential change in A549 cells, profiling panel, cell-based, JC-1 fluorescence, basal, 24 h, 100 nL (AID 1138).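 Also: A549 lung adenocarcinoma cells under basal conditions with no added stimulus; test concentration not given here.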 The conditions noted are these: higher = more signal.
For a further assay, the system named is Lefty1. Nature of the assay: Lefty1 binders on small-molecule microarrays, primary screen, biochemical, small-molecule microarray, 635/667 nm fluorescence (AID 1139). The conditions noted are these: small-molecule microarray binding, fluorescence 635/667; higher = more signal.
In assay [16] the test system is wheat germ agglutinin (Triticum aestivum), Alexa647-labelled. Nature of the assay: wheat germ agglutinin binders on compound microarrays, profiling panel, artefact control for SMM control-protein annotation, biochemical, small-molecule microarray, 635/667 nm fluorescence (AID 1140).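 Also: score merges 667 nm feature emission with signal to noise over triplicate slides.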 The conditions noted are these: WGA-A647 binding, 635 nm fluorescence, higher = more signal.

Assay [17] has as its target Luciferin 4-monooxygenase (Photinus pyralis) (UniProt P08659). Nature of the assay: firefly luciferase enzyme inhibitors, primary screen, biochemical, luminescence, purified enzyme, 2006 set (AID 1141).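 Also: cell-free assay with purified firefly luciferase at 100 ng per well in PBS; test concentration not given here.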 Particulars: SteadyGlo luminescence, 30 min, higher = more signal, called active from +8 up or from −8 down.

Calls of active or inactive are those of the source.

Albumin (Bos taurus), sequence (P02769 whole entry, looked up): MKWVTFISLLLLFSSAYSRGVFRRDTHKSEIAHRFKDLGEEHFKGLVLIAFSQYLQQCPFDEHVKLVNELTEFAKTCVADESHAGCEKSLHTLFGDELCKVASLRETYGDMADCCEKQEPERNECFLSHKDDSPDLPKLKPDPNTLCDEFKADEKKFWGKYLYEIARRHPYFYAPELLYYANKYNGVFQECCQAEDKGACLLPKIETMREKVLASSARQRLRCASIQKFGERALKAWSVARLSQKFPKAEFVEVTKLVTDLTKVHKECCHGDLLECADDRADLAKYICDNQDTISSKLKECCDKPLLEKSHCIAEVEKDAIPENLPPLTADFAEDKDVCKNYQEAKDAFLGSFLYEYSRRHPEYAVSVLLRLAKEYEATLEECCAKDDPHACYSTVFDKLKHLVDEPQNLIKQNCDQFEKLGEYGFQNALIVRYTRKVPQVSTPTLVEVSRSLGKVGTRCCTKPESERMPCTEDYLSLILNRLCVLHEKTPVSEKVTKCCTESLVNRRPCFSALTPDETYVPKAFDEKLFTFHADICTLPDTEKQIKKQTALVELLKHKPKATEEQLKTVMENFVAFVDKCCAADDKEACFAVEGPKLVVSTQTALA
Luciferin 4-monooxygenase (Photinus pyralis), sequence (P08659 whole entry, looked up): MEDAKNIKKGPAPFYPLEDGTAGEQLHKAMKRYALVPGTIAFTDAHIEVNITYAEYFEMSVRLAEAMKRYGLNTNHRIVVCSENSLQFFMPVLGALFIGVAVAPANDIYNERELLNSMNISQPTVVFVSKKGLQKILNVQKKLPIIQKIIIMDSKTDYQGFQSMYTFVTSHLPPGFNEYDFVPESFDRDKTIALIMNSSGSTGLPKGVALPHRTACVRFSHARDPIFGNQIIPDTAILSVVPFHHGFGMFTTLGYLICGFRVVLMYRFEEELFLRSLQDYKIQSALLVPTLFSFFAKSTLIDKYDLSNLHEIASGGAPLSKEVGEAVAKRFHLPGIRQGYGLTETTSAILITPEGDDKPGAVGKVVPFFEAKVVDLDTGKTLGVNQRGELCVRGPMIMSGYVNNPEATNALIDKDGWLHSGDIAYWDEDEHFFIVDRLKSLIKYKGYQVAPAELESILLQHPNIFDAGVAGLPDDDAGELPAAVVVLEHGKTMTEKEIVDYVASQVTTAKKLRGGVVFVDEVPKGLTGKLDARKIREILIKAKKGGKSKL
Follistatin (Homo sapiens), sequence (P19883 whole entry, looked up): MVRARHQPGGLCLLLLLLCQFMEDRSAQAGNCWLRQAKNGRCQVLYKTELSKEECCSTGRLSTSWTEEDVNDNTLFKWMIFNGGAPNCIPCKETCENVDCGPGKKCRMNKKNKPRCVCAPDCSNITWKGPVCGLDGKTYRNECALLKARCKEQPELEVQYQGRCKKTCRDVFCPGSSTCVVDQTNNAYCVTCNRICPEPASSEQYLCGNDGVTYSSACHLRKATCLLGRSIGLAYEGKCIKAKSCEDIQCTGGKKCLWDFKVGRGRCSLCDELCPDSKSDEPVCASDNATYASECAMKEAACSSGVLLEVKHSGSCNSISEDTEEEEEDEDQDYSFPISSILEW
Focal adhesion kinase 1 (Homo sapiens), sequence (Q05397 whole entry, looked up): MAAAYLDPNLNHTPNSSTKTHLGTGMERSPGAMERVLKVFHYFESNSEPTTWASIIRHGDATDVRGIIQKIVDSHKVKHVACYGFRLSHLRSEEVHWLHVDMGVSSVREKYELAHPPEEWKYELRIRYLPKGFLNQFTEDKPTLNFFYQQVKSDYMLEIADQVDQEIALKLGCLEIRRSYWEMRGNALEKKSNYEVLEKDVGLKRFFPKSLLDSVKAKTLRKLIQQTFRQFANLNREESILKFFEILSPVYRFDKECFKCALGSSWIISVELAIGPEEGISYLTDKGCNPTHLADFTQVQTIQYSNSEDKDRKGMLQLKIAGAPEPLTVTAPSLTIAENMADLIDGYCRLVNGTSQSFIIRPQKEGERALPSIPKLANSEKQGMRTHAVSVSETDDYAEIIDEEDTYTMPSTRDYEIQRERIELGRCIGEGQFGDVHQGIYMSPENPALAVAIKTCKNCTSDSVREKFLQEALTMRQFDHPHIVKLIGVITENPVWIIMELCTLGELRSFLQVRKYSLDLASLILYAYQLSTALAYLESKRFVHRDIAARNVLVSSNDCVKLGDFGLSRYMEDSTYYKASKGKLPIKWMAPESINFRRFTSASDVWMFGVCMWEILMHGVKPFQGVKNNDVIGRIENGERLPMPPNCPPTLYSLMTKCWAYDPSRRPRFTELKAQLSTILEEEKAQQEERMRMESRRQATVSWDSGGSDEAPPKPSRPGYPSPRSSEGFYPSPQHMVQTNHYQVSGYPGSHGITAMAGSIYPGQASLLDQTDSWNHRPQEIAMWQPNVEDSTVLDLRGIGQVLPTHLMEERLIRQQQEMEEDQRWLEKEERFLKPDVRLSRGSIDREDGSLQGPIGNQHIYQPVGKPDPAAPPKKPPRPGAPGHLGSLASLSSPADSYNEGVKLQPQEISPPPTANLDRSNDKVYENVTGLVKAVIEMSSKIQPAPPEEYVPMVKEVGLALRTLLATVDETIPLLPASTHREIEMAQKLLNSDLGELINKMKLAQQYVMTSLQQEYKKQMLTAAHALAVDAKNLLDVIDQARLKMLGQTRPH
Fibroblast growth factor 2 (Homo sapiens), sequence (P09038 whole entry, looked up): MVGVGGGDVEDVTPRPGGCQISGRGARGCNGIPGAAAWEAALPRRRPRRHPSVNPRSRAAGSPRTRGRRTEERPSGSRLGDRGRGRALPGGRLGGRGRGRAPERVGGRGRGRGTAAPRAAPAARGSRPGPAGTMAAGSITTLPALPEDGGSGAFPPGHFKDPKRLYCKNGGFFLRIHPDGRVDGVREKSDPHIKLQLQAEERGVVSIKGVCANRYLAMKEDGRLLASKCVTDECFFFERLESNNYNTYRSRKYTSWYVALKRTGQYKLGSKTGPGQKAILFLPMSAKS
Concanavalin-A (Canavalia ensiformis), sequence (P02866 whole entry, looked up): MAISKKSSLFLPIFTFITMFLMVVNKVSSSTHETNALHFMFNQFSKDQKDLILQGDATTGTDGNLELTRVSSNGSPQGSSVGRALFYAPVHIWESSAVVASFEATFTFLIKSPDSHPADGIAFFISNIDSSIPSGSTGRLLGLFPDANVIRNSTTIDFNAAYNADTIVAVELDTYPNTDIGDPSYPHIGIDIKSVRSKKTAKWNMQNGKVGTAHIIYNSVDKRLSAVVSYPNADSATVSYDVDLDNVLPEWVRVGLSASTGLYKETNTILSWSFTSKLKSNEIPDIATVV

On to `CCOC(=O)CCN1C(=O)[C@H]2[C@@H]3C(=CC[C@H]2C1=O)C(=O)[C@H]1O[C@H]1[C@H]3O`, for which the composite z-score with Albumin (Bos taurus) was 0.375; in assay [2] it was -0.313; in assay [3], -0.146; in assay [4] it was 0.534; in assay [5], -0.774; in assay [6], 0.0946. For the same molecule, the composite z-score is -0.728 in the assay on Sam68 (KHDRBS1); -0.23 in [7]; -0.666 in [8]; -0.705 in [9]; -0.307 in assay [10]; -0.336 in assay [11]. Moreover, the composite z-score in assay [12] is -0.476; in assay [13], -1.02; in assay [14] it was -0.858; in the assay with Lefty1, -0.762; in assay [16], 0.243. For the same molecule, in assay [1], the composite Z-score was -0.342 (inactive). In addition, the z-score in assay [15] is 0.736; in assay [17], -1.04 (inactive).
Regarding `CC(=O)OC[C@H]1O[C@H](CC=NO[C@H](C)c2cn([C@@H]3COC[C@H]3O)nn2)C=C[C@@H]1OC(C)=O`, the composite z-score is 0.834 with Albumin (Bos taurus); -0.182 in assay [2]; -0.153 in assay [3]; -0.0556 in [4]; -0.426 in [5]; -0.16 in [6]. Further, the composite z-score is -0.378 in the assay on Sam68 (KHDRBS1); 0.85 in [7]; -0.152 in [8]; 0.606 in assay [9]; 0.179 in assay [10]; -0.0621 in assay [11]. Besides, the composite z-score in assay [12] is 0.897; in [13], 0.356; in [14], 0.396; in the assay on Lefty1, 0.42; in assay [16], -0.0712. In addition, in assay [1], the composite Z-score was 0.195 (inactive). The z-score in assay [15] is -0.17; in assay [17] it was -0.63 (inactive).
With `CC(C)CON=C1C[C@@H](O)[C@@H](O)[C@@H]2[C@@H]3C(=O)N([C@@H](C)c4ccccc4)C(=O)[C@@H]3CC[C@@H]12`, the composite z-score was 0.538 in the assay with Albumin (Bos taurus); -0.145 in [2]; -0.153 in assay [3]; -0.139 in assay [4]; -0.039 in assay [5]; -0.0296 in assay [6]. Besides, the composite z-score in the assay with Sam68 (KHDRBS1) was 0.132; in assay [7], 0.417; in assay [8] it was 0.0928; in [9] it was 0.0924; in assay [10], 0.124; in assay [11], -0.164. The composite z-score in assay [12] is 0.501; in [13] it was -0.319; in [14] it was 0.114; in the assay with Lefty1 it was -0.162; in assay [16] it was 0.252. Moreover, in assay [1], the composite Z-score was -0.293 (inactive). Besides, the values for the z-score in [15] and in assay [17] were -0.655 and 0.999 (inactive), respectively.
As for `COc1ccc(OC[C@@H](CO)OC)cc1`, the composite z-score with Albumin (Bos taurus) is -0.151; in [2], -0.0865; in assay [3], -0.118; in [4], -0.148; in assay [5] it was -0.206; in assay [6], -0.295. Besides, the composite z-score in the assay with Sam68 (KHDRBS1) came out at 0.14; in [7], 0.175; in [8], 0.0261; in assay [9] it was 0.324; in [10], 0.0896; in [11], 0.172. Moreover, the composite z-score is 0.227 in assay [12]; 0.649 in assay [13]; 0.205 in assay [14]; 0.356 in the assay on Lefty1; -0.254 in assay [16]. Besides, the composite Z-score in assay [1] is 0.675 (inactive). The z-score is 0.754 in assay [15] and -0.531 (inactive) in assay [17].
In the case of `O=C1[C@H]2[C@H]3[C@H](O)[C@H](O)CC(=NO[C@@H]4O[C@H](CO)[C@@H](O)[C@H](O)[C@H]4O)[C@H]3CC[C@H]2C(=O)N1C[C@@H]1CCCO1`, the composite z-score is -0.011 with Albumin (Bos taurus); -0.136 in [2]; -0.0101 in assay [3]; -0.408 in [4]; -0.686 in assay [5]; 0.041 in assay [6]. Further, the composite z-score in the assay on Sam68 (KHDRBS1) was 0.155; in [7] it was 0.109; in [8], -0.391; in assay [9] it was -0.0286; in [10], -0.178; in assay [11], -0.159. The composite z-score in [12] is 0.333; in assay [13], -0.438; in [14], 0.182; in the assay with Lefty1, 0.0013; in assay [16], -0.442. Moreover, the composite Z-score in [1] is 0.274 (inactive). For the same molecule, the z-score in assay [15] was -0.222; in assay [17], 0.569 (inactive).
In the case of `O=C(NCCC[N+]1=CC=NC1c1ccccc1)N1CCCc2nc(-c3ccc(Br)cc3)ccc21` (stereo not given), the composite z-score with Albumin (Bos taurus) is 0.452; in [2] it was -0.222; in assay [3], -0.119; in assay [4], -0.0214; in [5] it was -0.382; in [6], -0.264. Besides, the composite z-score in the assay on Sam68 (KHDRBS1) is 0.152; in assay [7], 0.421; in assay [8], 0.605; in assay [9] it was 0.862; in assay [10], -0.493; in [11] it was 0.183. Also, the composite z-score is 0.692 in assay [12]; 0.733 in assay [13]; 0.208 in assay [14]; 0.27 in the assay with Lefty1; -0.471 in assay [16]. In addition, the composite Z-score in assay [1] was 0.762 (inactive). The z-score is 1.76 in assay [15] and 0.395 (inactive) in [17].
`CCOC(=O)CCN1C(=O)[C@H]2[C@H]3[C@H](O)[C@H](O)CC(=O)[C@@H]3CC[C@H]2C1=O`: the composite z-score was 0.206 with Albumin (Bos taurus); -0.0448 in [2]; -0.12 in assay [3]; 0.494 in assay [4]; 0.696 in [5]; -0.732 in assay [6]. Also, the composite z-score in the assay with Sam68 (KHDRBS1) is 0.81; in assay [7] it was 0.514; in assay [8], 0.729; in assay [9], 0.591; in assay [10], 0.843; in [11] it was -0.0508. For the same molecule, the composite z-score in assay [12] was determined as 0.532; in [13], 0.64; in assay [14] it was 1.28; in the assay with Lefty1 it was 1.38; in assay [16] it was 0.157. Moreover, the composite Z-score in assay [1] was -0.778 (inactive). Also, the z-score is -0.466 in assay [15] and 0.426 (inactive) in [17].
On to `C[C@@H]1CC[C@H]2C(=O)OC(CN3C(=O)c4ccccc4C3=O)CN2[C@H]1c1ccc(Br)cc1` (stereo not given in full), for which the composite z-score in the assay with Albumin (Bos taurus) is 0.808; in assay [2] it was -0.0984; in assay [3] it was 0.178; in assay [4] it was 0.305; in assay [5] it was 0.787; in assay [6] it was 0.376. Moreover, the composite z-score with Sam68 (KHDRBS1) worked out at 0.438; in assay [7], 0.333; in assay [8], 0.781; in [9], 0.194; in [10], 0.731; in [11] it was 0.246. Also, the composite z-score in assay [12] was 0.377; in assay [13] it was -0.145; in assay [14], -0.204; with Lefty1 it was 0.117; in [16] it was 0.681. The composite Z-score in [1] was 0.372 (inactive). For the same molecule, the z-score in [15] is 0.0226; in [17], -0.796 (inactive).

The record behind these values is PubChem BioAssay.
